# Experimental data from the supplement of paper PMC6953052.
# Values joined by “and” are separate entries in the source; they are usually repeats but may differ in a detail not shown here. Identical values can stand only once. ± gives the standard deviation of the averaged measurements. Over roughly 1,700 compounds, “fraction of GFP-LC3-positive cells (≥5 vesicles/cell)” has its median near 0.058; the highest 2% begin near 0.59. Many of the other results were omitted from the sample, so the highest values are more common in it than they were.
# Test system: CbCln3 +/+ GFP-LC3 cerebellar neuronal cells
# Test: fraction of GFP-LC3-positive cells (≥5 vesicles/cell); higher = more autophagosome accumulation
# Procedure, shortened: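 By pin transfer, ~50 nL of compound in DMSO went in duplicate into 384-well plates holding 2 × 10^3 wild-type or mutant CbCln3 cerebellar cells per well that stably express GFP-LC3, followed by 24 h at 33 °C. The final 30 min included Hoechst 33342 and LysoTracker Red, and then came 3.2% PFA fixation and 10× imaging of three fields per well. Each value gives the fraction of cells above a vesicle threshold, averaged across duplicates, with CellProfiler counting GFP-LC3 vesicles and out-of-focus images left out. The threshold is 5 or more vesicles per cell.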
row,Compound,fraction of GFP-LC3-positive cells
1,Oc1cc(O)cc(/C=C/c2ccc(O)c(O)c2)c1 [Piceatannol],0.357
2,COC(=O)/C=C/c1cc(O)ccc1O,0.852
3,COc1ccc(C(=O)c2ccccc2)c(O)c1 [Oxybenzone],0.0797
4,Oc1cc(O)cc(/C=C/c2ccc(O)c(O)c2)c1,0.173
5,CCCCCCCC/C=C\CCCCCCCCOC[C@H](COP(=O)([O-])OCC[N+](C)(C)C)OC(C)=O,0.0408 ± 0.0017
6,C[n+]1cccc(C(=O)[O-])c1 [Trigonelline],0.042
7,Cn1cnc2c(NCc3ccccc3)nc(NCCO)nc21 [olomoucine],0.058
8,Cn1cnc2c(NCc3ccccc3)nc(NCCO)nc21,0.0719
9,O.O.O=c1c(O)c(-c2ccc(O)c(O)c2)oc2cc(O)cc(O)c12 [Quercetine dihydrate],0.0843
10,CC(=O)N[C@@H](CC(C)C)C(=O)N[C@@H](CC(C)C)C(=O)N[C@H](C=O)CCCNC(=N)N [Leupeptin],0.0499
11,CSCC[C@@H](C=O)NC(=O)[C@H](CC(C)C)NC(=O)[C@H](CC(C)C)NC(C)=O,0.0674
12,CCCC[C@@H](C=O)NC(=O)[C@H](CC(C)C)NC(=O)[C@H](CC(C)C)NC(C)=O,0.926
13,Nc1ccn([C@H]2CC[C@@H](CO)O2)c(=O)n1 [Zalcitabine],0.11
14,"O=C1C=CC(=O)c2c1ccc1c2ccc2ccccc21 [Chrysene-1,4-quinone]",0.597
15,O=C1CCc2c(ccc3ccccc23)O1 [Splitomycin],0.0416
16,CCCCCCCCCCC(=O)O [Undecanoic acid],0.0729
17,CC(=O)Oc1cc(C(C)C)c(OCCN(C)C)cc1C.Cl [Moxisylyte hydrochoride],0.0756
18,CS(=O)(=O)c1ccc([C@@H](O)[C@@H](CO)NC(=O)C(Cl)Cl)cc1 [Thiamphenicol],0.0366
19,COc1ccc(CC(N)C(=O)N[C@H]2[C@@H](O)[C@H](n3cnc4c(N(C)C)ncnc43)O[C@@H]2CO)cc1 (stereo not given in full) [puromycin],0.276
20,N=C(N)N1CCc2ccccc2C1.N=C(N)N1CCc2ccccc2C1.O=S(=O)(O)O [Debrisoquin sulfate],0.0501
21,C/C=C(/C(=C/C)c1ccc(O)cc1)c1ccc(O)cc1 [Dienestrol],0.14
22,"CCCCC/C=C/C/C=C/CCCCCCCCCCC(=O)O [12(Z), 15(Z)-Heneicosadienoic acid]",0.0338
23,NC(CO)(CO)CO.O=C(c1ccccc1)c1ccc2n1CCC2C(=O)O (stereo not given) [Ketorolac tromethamine],0.0452

row,Compound,fraction of GFP-LC3-positive cells
1,CC(C)(C)NCC(O)COc1cccc2c1CC(O)C(O)C2 (stereo not given) [Nadolol],0.0452
2,O=C(O)c1ccccc1Nc1ccccc1,0.0543
3,N#CC(=C(/N)Sc1ccccc1N)/C(C#N)=C(\N)Sc1ccccc1N,0.0648 and 0.109
4,CO[C@H]1/C=C/O[C@@]2(C)Oc3c(C)c(O)c4c(O)c(c(/C=N/N5CCN(C)CC5)c(O)c4c3C2=O)NC(=O)/C(C)=C\C=C\[C@H](C)[C@H](O)[C@@H](C)[C@@H](O)[C@@H](C)[C@H](OC(C)=O)[C@@H]1C [Rifampicin],0.0415
5,C[C@]12CCC(=O)C=C1CC[C@@H]1[C@@H]2C(=O)C[C@@]2(C)[C@H]1CC[C@]2(O)C(=O)CO [Cortisone],0.0551
6,CCCCCCCC/C=C/CCCCCCCCCCC(=O)O [12(Z) Heneicosenoic acid],0.0354
7,CCC1(c2ccccc2)C(=O)NCNC1=O [Primidone],0.0329
8,CC(C)Cn1c(=O)n(C)c(=O)c2[nH]cnc21,0.0399
9,CN1C(C(=O)Nc2ccccn2)=C(O)c2ccccc2S1(=O)=O [piroxicam],0.0598
10,C[C@H](NCCc1ccc(O)cc1)[C@H](O)c1ccc(O)cc1.Cl [Ritodrine hydrochloride],0.0423
11,CO[C@H]1C[C@@H]2CC[C@@H](C)[C@@](O)(O2)C(=O)C(=O)N2CCCC[C@H]2C(=O)O[C@H]([C@H](C)C[C@@H]2CC[C@@H](O)[C@H](OC)C2)CC(=O)[C@H](C)/C=C(\C)[C@@H](O)[C@@H](OC)C(=O)[C@H](C)C[C@H](C)/C=C/C=C/C=C/1C,0.0529
12,N#Cc1c(-c2ccccc2)no[n+]1[O-] [Furoxan],0.597
13,COc1cc(CNC(=O)CCCC/C=C/C(C)C)ccc1O [Capsaicin],0.0783
14,Cc1cccc(Nc2ccncc2S(=O)(=O)NC(=O)NC(C)C)c1 [Torsemide],0.0886
15,CC(/C=C/C(=O)NO)=C\[C@@H](C)C(=O)c1ccc(N(C)C)cc1 [trichostatin-A],0.799
16,CN(C)N=Nc1[nH]cnc1C(N)=O [Dacarbazine],0.0174
17,CC/C=C\C/C=C\C/C=C\C/C=C\C=C\C(O)CCCC(=O)O (racemic),0.07
18,Cc1ccc(S(=O)(=O)N[C@@H](Cc2ccccc2)C(=O)CCl)cc1,0.315
19,CCCCNC(=O)NS(=O)(=O)c1ccc(C)cc1 [Tolbutamide],0.0602
20,Cc1ccc(S(=O)(=O)N[C@@H](Cc2ccccc2)C(=O)CCl)cc1 [Tosyl-Phe-CMK (TPCK)],0.744
21,CCCCNC(=O)NS(=O)(=O)c1ccc(C)cc1,0.046
22,O=C(O)c1ccccc1OP(=O)(O)O [Fosfosal],0.0551
23,O[C@H]1[C@H]2c3cc4c(cc3CN3CCC(=C[C@@H]1O)[C@H]23)OCO4 [Lycorine],0.424

row,Compound,fraction of GFP-LC3-positive cells
1,CC(=O)CC(c1ccc([N+](=O)[O-])cc1)c1c(O)c2ccccc2oc1=O (stereo not given) [Acenocoumarol],0.0753
2,CCCCC/C=C\C/C=C\C/C=C\C=C\C1CCCC(=O)O1 (racemic) [(±)5-HETE Lactone],0.0775
3,CCCCNc1ccc(C(=O)OCCOCCOCCOCCOCCOCCOCCOCCOCCOC)cc1 [Benzonatate],0.0604
4,CCCCCCCCCCCCCCCCOCC(CO)OC(C)=O (stereo not given) [1-Hexadecyl-2-O-acetyl-glycerol],0.076
5,CCCCCCCCCCCCCCCCOCC(CO)OC(C)=O (stereo not given),0.0373
6,CCN(CC)CCNC(=O)COc1ccc(OC)cc1.Cl [Mefexamide hydrochloride],0.0712
7,"CC1=C(/C=C/C(C)=C/C=C/C(C)=C/C(=O)O)C(C)(C)CCC1 [Retinoic acid, all trans]",0.0413
8,CC1=C(/C=C/C(C)=C/C=C/C(C)=C/C(=O)O)C(C)(C)CCC1,0.0875
9,O=C(CCCCC(=O)Nc1c(I)cc(I)c(C(=O)O)c1I)Nc1c(I)cc(I)c(C(=O)O)c1I [Iodipamide],0.064
10,CCCCC[C@H](O)/C=C/[C@H]1C(=O)C[C@H](O)[C@@H]1C/C=C\CCCC(=O)O,0.0396
11,CCCCC[C@H](O)/C=C/[C@H]1C(=O)C[C@H](O)[C@@H]1C/C=C\CCCC(=O)O [Prostaglandin D2],0.0347
12,Cc1ccc2c(c1)C(=O)C1(O)CCN(c3ccccc3)C1=N2 (stereo not given) [Blebbistatin],0.0372
13,CC(=O)S[C@@H]1CC2=CC(=O)CC[C@]2(C)[C@H]2CC[C@@]3(C)[C@@H](CC[C@@]34CCC(=O)O4)[C@H]12 [Spironolactone],0.0439
14,CCCCCCCC/C=C\C/C=C\C/C=C\CCCC(=O)O [Mead acid (20:3 n-9)],0.0545
15,CCCCCCCC/C=C\C/C=C\C/C=C\CCCC(=O)O,0.0292
16,N/C(=N\C(=O)c1nc(Cl)c(N)nc1N)NCc1ccccc1,0.0546
17,Cl.N/C(=N\C(=O)c1nc(Cl)c(N)nc1N)NCc1ccccc1 [Benzamil hydrochloride],0.0345
18,N/C(=N\C(=O)c1nc(Cl)c(N)nc1N)NCc1ccc(Cl)cc1Cl,0.6
19,CC(N/C(=N\C#N)Nc1ccncc1)C(C)(C)C (stereo not given) [Pinacidil],0.0274
20,CCN(CC)CCCCCCCCOC(=O)c1cc(OC)c(OC)c(OC)c1,0.0457
21,CN1CCC(=C2c3ccccc3Sc3ccccc32)CC1.O=C(O)/C=C\C(=O)O [Pimethixene maleate],0.0718
22,c1ccc(CN(CCN(Cc2ccccn2)Cc2ccccn2)Cc2ccccn2)nc1,0.755
23,CNCCc1ccccn1.CS(=O)(=O)O.CS(=O)(=O)O [Betahistine mesylate],0.0666

row,Compound,fraction of GFP-LC3-positive cells
1,CN(C)CCN(Cc1ccc(Cl)cc1)c1ccccn1.Cl [Chloropyramine hydrochloride],0.056
2,CC(C)(Sc1cc(C(C)(C)C)c(O)c(C(C)(C)C)c1)Sc1cc(C(C)(C)C)c(O)c(C(C)(C)C)c1 [Probucol],0.0472
3,COc1cc2ccc(=O)oc2cc1O [Scopoletin],0.0458
4,CCOC(=O)Oc1c(OC)cc(C(=O)O[C@@H]2C[C@@H]3CN4CCc5c([nH]c6cc(OC)ccc56)[C@H]4C[C@@H]3[C@H](C(=O)OC)[C@H]2OC)cc1OC [Syrosingopine],0.251
5,CCn1cc(C(=O)O)c(=O)c2cc(F)c(N3CCNCC3)nc21 [Enoxacin],0.045
6,Cc1cc2ncc(-c3ccccc3)nc2cc1C,0.0688
7,O=C(O)CNC(=O)C(CS)Cc1ccccc1 (stereo not given) [Thiorphan],0.0564
8,O=C(O)CNC(=O)C(CS)Cc1ccccc1 (stereo not given),0.0651
9,COc1cccc2c1C(=O)c1c(O)c3c(c(O)c1C2=O)C[C@@](O)(C(C)=O)C[C@@H]3O[C@H]1C[C@H](N)[C@H](O)[C@H](C)O1.Cl [Daunorubicin hydrochloride],0.568
10,COc1cccc2c1C(=O)c1c(O)c3c(c(O)c1C2=O)C[C@@](O)(C(=O)CO)C[C@@H]3O[C@H]1C[C@H](N)[C@H](O)[C@H](C)O1.Cl [Doxorubicin hydrochloride],0.482
11,COc1cccc2c1C(=O)c1c(O)c3c(c(O)c1C2=O)C[C@@](O)(C(=O)CO)C[C@@H]3O[C@H]1C[C@H](N)[C@H](O)[C@H](C)O1.Cl [doxorubicin],0.608
12,CC[N+](CC)(CC)CC(=O)Nc1c(C)cccc1C.[Br-],0.0348
13,CC(C)N1CCN(c2ccc(OC[C@H]3CO[C@](Cn4cncn4)(c4ccc(Cl)cc4Cl)O3)cc2)CC1 [Terconazole],0.0686
14,O=C(O)c1ccc2nc(-c3ccccc3)c(-c3ccccc3)nc2c1,0.0605
15,c1ccc2c(Cc3c[nH]c4ccccc34)c[nH]c2c1,0.0651
16,c1ccc2c(Cc3c[nH]c4ccccc34)c[nH]c2c1 [Diindolylmethane],0.0761
17,Nc1nc(=O)c2c([nH]1)NCC(CNc1ccc(C(=O)N[C@@H](CCC(=O)[O-])C(=O)[O-])cc1)N2C=O.[Ca+2] (stereo not given in full) [Folinic acid calcium salt],0.0553
18,CC[C@H]1[C@@H]2C=C[C@@H]3[C@H]4C/C=C\C(=O)NCCC[C@@H]5NC(=O)C(=C5O)C(=O)CC[C@@H]4C[C@@H]3[C@H]2C[C@H]1C [Ikarugamyin],0.69
19,CC1=C(C(=O)O)N2C(=O)[C@@H](NC(=O)[C@H](N)c3ccccc3)[C@H]2SC1.O [Cephalexin monohydrate],0.0422
20,OC[C@H]1NC[C@H](O)[C@@H](O)[C@@H]1O [deoxynorjrimycin(1)],0.0354
21,O=C(O)c1cc(-c2ccc(F)cc2F)ccc1O [Diflunisal],0.0501
